The values below come from the supplement of paper PMC7411054.

Common to all, as to assay: lowest phenotypically active concentration; higher = less potent
Common to all, as to settings: treatment time: 24 h

One test relates to A549-TP53BP1-CLTA. In a few lines: (§1)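 Fifteen gene-edited A549, HepG2 and WPMY1 reporter lines (BFP segmentation plus GFP and RFP/FusionRed markers) were treated at 0.3, 1, 3 or 9 µM for 24 h, four wells each, then imaged live. Live-cell features per well were normalised to DMSO control wells. Deviation required ≥3 of 4 wells beyond the 95th percentile of DMSO Euclidean distances, and reproducibility required median replicate Pearson correlation above the 95th percentile of non-replicates. Phenotypic activity needed both criteria.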

For a further test, the system named is HepG2-CANX-COX4. Put shortly: as §1
In the next test the test system is HepG2-GM130-SQSTM1. In a few lines: as §1
A further test deals with HepG2-TP53BP1-CLTA. In a few lines: as §1
The subject of a further test is HepG2-TUBA1B-RELA. Put shortly: as §1
The test system of a further test is WPMY1-ACTB-RAB5A. Put shortly:
as §1

For the next test, the system named is WPMY1-CANX-COX4. In a few lines:
as §1

For another test, the system named is WPMY1-TP53BP1-CLTA. In a few lines:
as §1

The test system of another test is WPMY1-TUBA1B-RELA. Put shortly:
as §1

For `CSc1ccc2c(c1)N(CCC1CCCCN1C)c1ccccc1S2` (centres undefined) [thioridazine], the “lowest phenotypically active concentration” value with A549-TP53BP1-CLTA, with HepG2-CANX-COX4, in the test with HepG2-GM130-SQSTM1, in the test on HepG2-TP53BP1-CLTA, with HepG2-TUBA1B-RELA and in the test on WPMY1-ACTB-RAB5A was 9 µM in each case. The “lowest phenotypically active concentration” value in the test with WPMY1-CANX-COX4, in the test with WPMY1-TP53BP1-CLTA and in the test with WPMY1-TUBA1B-RELA was 9 µM throughout.
As for `Clc1ccccc1C(c1ccccc1)(c1ccccc1)n1ccnc1` [Clotrimazole], the “lowest phenotypically active concentration” value in the test with A549-TP53BP1-CLTA, with HepG2-CANX-COX4 and in the test on WPMY1-CANX-COX4 was 9 µM in each case.
Turning to `C[C@]1(O)C[C@@H](c2nc(-c3ccc4ccc(-c5ccccc5)nc4c3)c3c(N)nccn32)C1` [linsitinib], the “lowest phenotypically active concentration” value in the test on A549-TP53BP1-CLTA, with HepG2-CANX-COX4, with HepG2-GM130-SQSTM1, with HepG2-TP53BP1-CLTA, with HepG2-TUBA1B-RELA and with WPMY1-ACTB-RAB5A was 9 µM in each case. The “lowest phenotypically active concentration” value in the test with WPMY1-CANX-COX4 and in the test on WPMY1-TP53BP1-CLTA was 9 µM each time.
Turning to `CC(C)OC(=O)c1cc2c(OCC(O)CNC(C)(C)C)cccc2[nH]1` (centres undefined), the “lowest phenotypically active concentration” value in the test with A549-TP53BP1-CLTA was found to be 9 µM; in the test with HepG2-TP53BP1-CLTA it was 3 µM; in the test with HepG2-TUBA1B-RELA, 9 µM; in the test with WPMY1-ACTB-RAB5A, 3 µM; in the test on WPMY1-CANX-COX4, 9 µM; with WPMY1-TP53BP1-CLTA, 9 µM. In addition, the “lowest phenotypically active concentration” value in the test with WPMY1-TUBA1B-RELA came out at 9 µM.
With `COc1ccc(CNC(=O)Nc2ncc([N+](=O)[O-])s2)cc1`, the “lowest phenotypically active concentration” value in the test on A549-TP53BP1-CLTA, with WPMY1-CANX-COX4 and with WPMY1-TP53BP1-CLTA was 9 µM each time.
Turning to `Cc1noc(C)c1Cn1cc(C#N)c2cc(Oc3ccc(NC(=O)[C@@H]4CCCN4)cc3)ccc21`, the “lowest phenotypically active concentration” value with A549-TP53BP1-CLTA, in the test on HepG2-GM130-SQSTM1, in the test on HepG2-TP53BP1-CLTA, in the test on HepG2-TUBA1B-RELA, in the test on WPMY1-ACTB-RAB5A and in the test with WPMY1-CANX-COX4 was 9 µM each time. For the same compound, the “lowest phenotypically active concentration” value in the test on WPMY1-TP53BP1-CLTA and in the test on WPMY1-TUBA1B-RELA was 9 µM each time.
With `COc1ccccc1OCCNCC(O)COc1cccc2[nH]c3ccccc3c12` (centres undefined) [Carvedilol], the “lowest phenotypically active concentration” value in the test on A549-TP53BP1-CLTA, in the test on HepG2-CANX-COX4, in the test with HepG2-GM130-SQSTM1, in the test with HepG2-TP53BP1-CLTA, in the test on HepG2-TUBA1B-RELA and in the test with WPMY1-ACTB-RAB5A was 9 µM each time. The “lowest phenotypically active concentration” value with WPMY1-CANX-COX4, with WPMY1-TP53BP1-CLTA and with WPMY1-TUBA1B-RELA was 9 µM in each case.
With `CCCCOc1cc(C(=O)NCCN(CC)CC)c2ccccc2n1` [cinchocaine], the “lowest phenotypically active concentration” value in the test on A549-TP53BP1-CLTA, with HepG2-TP53BP1-CLTA and with WPMY1-ACTB-RAB5A was 9 µM in each case.
For `Cn1cc(C2=C(c3ccc(Cl)cc3Cl)C(=O)NC2=O)c2ccccc21`, the “lowest phenotypically active concentration” value with A549-TP53BP1-CLTA was at most 0.3 µM; in the test with HepG2-GM130-SQSTM1, 1 µM; with HepG2-TP53BP1-CLTA it was at most 0.3 µM; with WPMY1-CANX-COX4, 1 µM; in the test with WPMY1-TP53BP1-CLTA it was at most 0.3 µM.
As to `CCCNCC(O)COc1ccccc1C(=O)CCc1ccccc1` (centres undefined) [propafenone], the “lowest phenotypically active concentration” value with A549-TP53BP1-CLTA was found to be 9 µM; in the test with HepG2-TUBA1B-RELA it was 9 µM; in the test with WPMY1-ACTB-RAB5A, 9 µM; in the test on WPMY1-CANX-COX4 it was 9 µM; in the test with WPMY1-TP53BP1-CLTA, 3 µM.
On to `O=C1Cc2cc(CCN3CCN(c4nsc5ccccc45)CC3)c(Cl)cc2N1` [ziprasidone], for which the entries for the “lowest phenotypically active concentration” value with HepG2-GM130-SQSTM1, in the test on HepG2-TP53BP1-CLTA and with HepG2-TUBA1B-RELA were 3 µM, 9 µM and 3 µM, respectively.
Take `CCN(CCO)CCCC(C)Nc1ccnc2cc(Cl)ccc12` (centres undefined) [hydroxychloroquine]: the “lowest phenotypically active concentration” value in the test on HepG2-GM130-SQSTM1, with HepG2-TUBA1B-RELA, in the test with WPMY1-ACTB-RAB5A, in the test on WPMY1-CANX-COX4 and in the test with WPMY1-TUBA1B-RELA was 9 µM each time.
With `CN(C)CC(O)Cn1c2ccc(Br)cc2c2cc(Br)ccc21` (centres undefined) [Wiskostatin], the “lowest phenotypically active concentration” value in the test with HepG2-CANX-COX4 is 9 µM; with HepG2-GM130-SQSTM1, 3 µM; with HepG2-TP53BP1-CLTA it was 3 µM; with HepG2-TUBA1B-RELA, 3 µM; with WPMY1-ACTB-RAB5A it was 3 µM; with WPMY1-CANX-COX4 it was 3 µM. In addition, the results for the “lowest phenotypically active concentration” value in the test with WPMY1-TP53BP1-CLTA and in the test on WPMY1-TUBA1B-RELA were 9 µM and 3 µM, respectively.
Take `CCOC(=O)c1c(CSc2ccccc2)n(C)c2cc(Br)c(O)c(CN(C)C)c12` [arbidol]: the “lowest phenotypically active concentration” value in the test on HepG2-CANX-COX4, with HepG2-GM130-SQSTM1, in the test with HepG2-TP53BP1-CLTA and in the test on HepG2-TUBA1B-RELA was 9 µM in each case.
With `Cc1cc2nc(NCCCO)n(CC(=O)c3cc(C(C)(C)C)c(O)c(C(C)(C)C)c3)c2cc1C`, the “lowest phenotypically active concentration” value in the test on HepG2-TUBA1B-RELA was found to be 9 µM.
Turning to `CC(=O)O[C@@H]1C[C@H]2C(C)(C)C(=O)C=C[C@]2(C)[C@H]2CC[C@@]3(C)[C@H](c4ccoc4)OC(=O)[C@H]4O[C@]43[C@@]21C` [gedunin], the “lowest phenotypically active concentration” value in the test on HepG2-CANX-COX4 turned out to be 1 µM; in the test on HepG2-GM130-SQSTM1 it was 9 µM; in the test on HepG2-TP53BP1-CLTA, 3 µM; in the test with HepG2-TUBA1B-RELA, 9 µM; in the test with WPMY1-ACTB-RAB5A it was 3 µM; with WPMY1-CANX-COX4 it was 9 µM.
As for `COc1ccc(Cl)cc1NC(=O)Nc1cc(C)nc2ccccc12`, the “lowest phenotypically active concentration” value with HepG2-CANX-COX4 turned out to be 1 µM; in the test on HepG2-GM130-SQSTM1, 3 µM; with HepG2-TP53BP1-CLTA, 3 µM; with HepG2-TUBA1B-RELA, 3 µM.
With `Clc1ccc2c(c1)C(N1CCNCC1)=Nc1ccccc1O2` [amoxapine], the “lowest phenotypically active concentration” value in the test on HepG2-GM130-SQSTM1 was determined as 9 µM; with HepG2-TUBA1B-RELA, 3 µM; in the test on WPMY1-ACTB-RAB5A it was 9 µM; with WPMY1-TUBA1B-RELA, 9 µM.
Turning to `Cc1c(O)cccc1C(=O)N[C@@H](CSc1ccccc1)[C@H](O)CN1C[C@H]2CCCC[C@H]2C[C@H]1C(=O)NC(C)(C)C` [nelfinavir], the “lowest phenotypically active concentration” value in the test on HepG2-CANX-COX4 is 3 µM; in the test with HepG2-GM130-SQSTM1 it was 9 µM; in the test on HepG2-TUBA1B-RELA, 9 µM; with WPMY1-ACTB-RAB5A it was 3 µM; in the test with WPMY1-CANX-COX4, 9 µM; in the test with WPMY1-TUBA1B-RELA, 9 µM.
Turning to `COc1cc(NC(=O)c2cccc(-n3cc(NC(=O)Nc4cccc(C)c4)cn3)c2)cc(OC)c1OC`, the “lowest phenotypically active concentration” value with WPMY1-TUBA1B-RELA amounted to 9 µM.
With `CC(=O)Nc1ccc(NC(=S)NC(=O)c2ccc(C(C)(C)C)cc2)cc1` [Tenovin-1], the “lowest phenotypically active concentration” value in the test on HepG2-CANX-COX4 was 3 µM; in the test on HepG2-TP53BP1-CLTA, 9 µM; in the test with HepG2-TUBA1B-RELA, 3 µM; in the test with WPMY1-ACTB-RAB5A, at most 0.3 µM; in the test with WPMY1-CANX-COX4, 9 µM; in the test on WPMY1-TP53BP1-CLTA, 1 µM. The “lowest phenotypically active concentration” value in the test on WPMY1-TUBA1B-RELA was 1 µM.
For the compound `O=C(CCCN1CCC(O)(c2ccc(Cl)cc2)CC1)c1ccc(F)cc1` [haloperidol], the “lowest phenotypically active concentration” value in the test on HepG2-GM130-SQSTM1, with HepG2-TP53BP1-CLTA and in the test with HepG2-TUBA1B-RELA was 9 µM each time.
For the compound `CNCCCN1c2ccccc2CCc2ccccc21` [desipramine], the “lowest phenotypically active concentration” value in the test with HepG2-TUBA1B-RELA, in the test on WPMY1-ACTB-RAB5A and with WPMY1-TUBA1B-RELA was 9 µM each time.
On to `CCSc1ccc2c(c1)N(CCCN1CCN(C)CC1)c1ccccc1S2` [thiethylperazine], for which the “lowest phenotypically active concentration” value with HepG2-GM130-SQSTM1, in the test on HepG2-TUBA1B-RELA, in the test on WPMY1-ACTB-RAB5A, in the test on WPMY1-CANX-COX4, in the test with WPMY1-TP53BP1-CLTA and in the test on WPMY1-TUBA1B-RELA was 9 µM each time.
As for `CN(C)CCCN1c2ccccc2Sc2ccc(C(F)(F)F)cc21` [triflupromazine], the “lowest phenotypically active concentration” value in the test on HepG2-TUBA1B-RELA, with WPMY1-ACTB-RAB5A, in the test with WPMY1-CANX-COX4 and in the test on WPMY1-TUBA1B-RELA was 9 µM each time.
As to `CCCc1cc(C)n(C)c(=O)c1CN(C)C(=O)c1cc(-c2ccc(N3CCN(C(C)C)CC3)nc2)cc2c1cnn2C(C)C`, the “lowest phenotypically active concentration” value came out at 3 µM in the test with HepG2-GM130-SQSTM1; 3 µM with HepG2-TP53BP1-CLTA; 3 µM with WPMY1-ACTB-RAB5A; 3 µM in the test on WPMY1-CANX-COX4; 9 µM in the test with WPMY1-TP53BP1-CLTA; 9 µM in the test with WPMY1-TUBA1B-RELA.
Consider `O=C(NCCN1CCC(n2c(=O)[nH]c3ccccc32)CC1)c1cc2cc(F)ccc2[nH]1`, for which the “lowest phenotypically active concentration” value in the test on HepG2-CANX-COX4, in the test on HepG2-GM130-SQSTM1, in the test with HepG2-TP53BP1-CLTA, in the test with HepG2-TUBA1B-RELA, in the test on WPMY1-ACTB-RAB5A and in the test on WPMY1-CANX-COX4 was 9 µM each time. Besides, the “lowest phenotypically active concentration” value with WPMY1-TP53BP1-CLTA and in the test on WPMY1-TUBA1B-RELA was 9 µM in each case.
As to `CN(C)CCCN1c2ccccc2CCc2ccc(Cl)cc21` [clomipramine], the “lowest phenotypically active concentration” value with HepG2-TP53BP1-CLTA, with HepG2-TUBA1B-RELA, in the test with WPMY1-ACTB-RAB5A, in the test with WPMY1-CANX-COX4, with WPMY1-TP53BP1-CLTA and in the test on WPMY1-TUBA1B-RELA was 9 µM throughout.
For the compound `N#C/C(=C/c1ccc(-c2cc(Cl)ccc2Cl)o1)C(=O)Nc1cccc2ncccc12`, the “lowest phenotypically active concentration” value in the test on WPMY1-CANX-COX4 was found to be 9 µM.
Turning to `CC(CN(C)C)CN1c2ccccc2CCc2ccccc21` (centres undefined) [trimipramine], the “lowest phenotypically active concentration” value in the test on HepG2-TUBA1B-RELA, with WPMY1-ACTB-RAB5A and in the test with WPMY1-CANX-COX4 was 9 µM in each case.
